Measured values from PubChem BioAssay.
A number with no mark means an inactive call. Activity calls are given as the source filed them.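 How the source made its calls: active means inhibition above the hit cutoff set in the earlier primary screen (cut at about 27% in these data); inactive means the rest.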

target: Protein phosphatase methylesterase 1 (Homo sapiens) (UniProt Q9Y570); test: human PME-1 methylesterase inhibition confirmation – biochemical, fluorescence polarization, FP-Rh probe, triplicate (AID 2171); details: recombinant PME-1, FP-Rh probe fluorescence polarization; at 5.9 µM; stronger effect = higher value;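 further: 0% = enzyme with DMSO and 100% = wells lacking PME-1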
Sequence (Q9Y570 whole entry, looked up): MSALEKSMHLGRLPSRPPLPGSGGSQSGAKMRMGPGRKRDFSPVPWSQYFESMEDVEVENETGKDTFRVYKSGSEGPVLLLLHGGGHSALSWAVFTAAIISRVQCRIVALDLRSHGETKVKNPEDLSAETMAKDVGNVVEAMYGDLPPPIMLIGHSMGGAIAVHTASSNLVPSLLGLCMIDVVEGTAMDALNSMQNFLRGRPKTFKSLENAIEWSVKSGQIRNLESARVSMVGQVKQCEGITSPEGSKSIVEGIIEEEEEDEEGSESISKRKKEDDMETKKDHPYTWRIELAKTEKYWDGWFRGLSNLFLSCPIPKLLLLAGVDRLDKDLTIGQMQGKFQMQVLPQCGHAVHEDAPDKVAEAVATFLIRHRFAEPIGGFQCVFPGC

Row | Compound | inhibition
1 | Cc1cccc(C)c1NS(=O)(=O)c1ccc(NC(=O)c2ccc(Cl)c([N+](=O)[O-])c2)cc1 | -96.3%
2 | Nc1ccc(O)c2c1C(=O)c1ccccc1C2=O | 46.5% (active)
3 | O=C(O)CCNc1ccc(NCCC(=O)O)c2c1C(=O)c1ccccc1C2=O | 16.7%
4 | Cc1cc(C)c2[nH]c(O)c(N=NC(=O)c3cc4c(s3)CCCC4)c2c1 | 31.9% (active)
5 | Oc1cccc(Nc2nc(O)c(/C=C3\C=Nc4ccccc43)s2)c1 | -7.79%
6 | O=C(O)c1ccc(N/N=C/c2ccc(-c3ccc(Cl)cc3Cl)o2)cc1 | 85.9% (active)
7 | CCCCCCn1c(=O)[nH]c2nc3cc(N)ccc3nc2c1=O | 37.6% (active)
8 | COc1ccccc1/C=C/C=N/n1c(-c2cc(-c3ccccc3)n[nH]2)n[nH]c1=S | 23.4%
9 | COc1ccc(Nc2ncnc3sc(-c4ccccc4)cc23)cc1 | 10.1%
10 | O=C(O)c1ccc(N/N=C/c2ccc(OC(=O)c3cccc(Cl)c3)cc2)cc1 | 37% (active)
11 | C=CCCC(=O)Nc1nc(C)c(-c2csc(Nc3ccc(Cl)cc3)n2)s1 | 48.2% (active)
12 | COc1cc2[nH]c3c(N4CCN(c5ccc(Cl)cc5)CC4)ncnc3c2cc1OC | 74.9% (active)
13 | CCCCC(=Nc1ccc(N)cc1)C1=C(O)C(C(=O)OC)C(C)(C)CC1=O (stereo not given) | 13.4%
14 | COc1ccc(C(=O)c2sc3nc(-c4ccccc4)ccc3c2N)cc1 | 11.8%
15 | CC(C)S(=O)(=O)c1csc(NC(=O)Nc2cccc([N+](=O)[O-])c2)c1Cl | -58.5%
16 | C/C(=C\c1ccc2c(c1)OCO2)C1Nc2cccc3cccc(c23)N1 | 28.5% (active)
17 | CCN1CCc2c(sc(NC(=O)Nc3ccc(Cl)c(Cl)c3)c2C(N)=O)C1 | 14.2%
18 | CCc1ccc(NC(=O)Nc2cccs2)cc1 | 17.9%
19 | O=C(c1cccs1)N1CCC(c2nc3c(nnn3Cc3ccccc3Cl)c(=O)[nH]2)CC1 | 25.4%
20 | S=C(Nc1ccc(N2CCOCC2)cc1)Nc1ccc2nc(-c3ccco3)c(-c3ccco3)nc2c1 | 24.7%
21 | O=[N+]([O-])c1ccc(N/N=C/c2cccc(O)c2O)cc1 | 23.3%
22 | O=c1[nH]n2c(=O)c3c([nH]c2c1N=Nc1cccc(C(F)(F)F)c1)CCCC3 | 60.6% (active)
23 | Cc1ccc(NC(=O)COc2cccc(/C=C3\SC(=S)N(CCC(=O)O)C3=O)c2)cc1Cl | 26%
24 | O=C1Nc2ccccc2/C1=N\N=C\C1=C(N2CCOCC2)C(=C\c2ccccc2)/CC1 | 24%
25 | O=C(NNc1c2ccccc2nc2ccccc12)c1ccccc1O | 65.5% (active)
